Source: PubChem BioAssay (NCI)
This is part of a sample that, as a whole, favours compounds with a hit. Of some 79,000 tested, about 15% had one in any assay. Unmarked numbers belong to inactive results. Active and inactive are the calls of the source. Rule as the data show it: active = growth inhibition above about 70%; inactive = the rest.

Legend:
[1] = NCI Yeast Anticancer Drug Screen. Data for the rad50 strain (AID 155);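 also: 0% = growth of vehicle-only cultures of the same strain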; settings: S. cerevisiae rad50 strain growth inhibition, stronger effect = higher value; at 50.0 µM unless noted
Procedure, shortened: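 DNA repair mutant yeast, compound exposure, growth read-out; inhibition is taken relative to vehicle.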

[2] = NCI Yeast Anticancer Drug Screen. Data for the mec2-1 strain (AID 157); settings: S. cerevisiae mec2-1 strain, stronger effect = higher value; at 50.0 µM unless noted
Procedure, shortened: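 Cells of the genetically defined mec2-1 yeast strain are incubated with test compound. Inhibition of growth is calculated against vehicle-treated controls.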

[3] = NCI Yeast Anticancer Drug Screen. Data for the sgs1 mgt1 strain (AID 161);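 also: 0% = growth of cultures given vehicle only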; settings: S. cerevisiae sgs1 mgt1 strain, stronger effect = higher value; at 50.0 µM unless noted
Procedure, shortened: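 Read-out: growth inhibition vs vehicle controls. Cells: mutant yeast strain deficient in DNA damage repair.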

[4] = NCI Yeast Anticancer Drug Screen. Data for the cln2 rad14 strain (AID 165);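 also: 0% = growth equal to vehicle treated cultures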; settings: S. cerevisiae cln2 rad14 strain, stronger effect = higher value; at 50.0 µM unless noted
Procedure, shortened: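 The screen exposed genetically defined yeast (cln2 rad14) to test compounds and scored growth inhibition relative to vehicle-treated controls.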

[5] = NCI Yeast Anticancer Drug Screen. Data for the bub3 strain (AID 167); settings: S. cerevisiae bub3 mutant strain, stronger effect = higher value; at 50.0 µM unless noted
Procedure, shortened: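 In this screen, a yeast mutant lacking normal mitotic checkpoint function is challenged with compound. Relative growth versus vehicle gives the inhibition value.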

[6] = NCI Yeast Anticancer Drug Screen. Data for the mlh1 rad18 strain (AID 175); settings: S. cerevisiae mlh1 rad18 strain growth inhibition, stronger effect = higher value; at 50.0 µM unless noted
Procedure, shortened: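 Compound-treated yeast growth, normalised to vehicle controls. Strain bears defined DNA repair mutations.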

| Structure (SMILES) | growth inhibition [1] | growth inhibition [2] [%] | growth inhibition [3] | growth inhibition [4] [%] | growth inhibition [5] | growth inhibition [6] [%] |
| --- | --- | --- | --- | --- | --- | --- |
| Cn1c2ccccc2c2nnc(NCCCO)nc21 | 18.9% | 21.7 | 18.8% | 43.3 | 25% | 11.2 |
| COc1cc(CCC(NC(C)=O)c2cccc(O)c(=O)c2)cc(OC)c1OC (stereo not given) | -10.2% | -4.6 | 17.2% | -33.5 | -3.35% | 8.1 |
| COC(=O)c1ccccc1NC(=O)c1c(-c2ccccc2Cl)noc1C | 72% (active) | 67.8 | 88.6% (active) | 46.9 | 77.2% (active) | 54.9 |
| NC1CCC(C2CCC(N)CC2)CC1 (stereo not given) | 17.1% | 20.6 | 3.7% | -53 | -6.45% | -13.7 |
| CCOC(=O)c1c(C)[nH]c(C=O)c1C | 5.65% | 9.3 | 0.25% | 16.7 | -0.25% | 4.4 |
| CCNC(=O)Nc1cccc(C)n1 | 14.9% | 14.1 | 22.8% | 27.6 | 4.4% | 19.4 |
| COc1cccc(N2C(=O)C3c4[nH]c5ccc(C)cc5c4C4CCC(C)CC4C3C2=O)c1 (stereo not given) | -10.7% | -27.4 | -29.1% | -6.5 | -23.1% | -13.4 |
| O=S(=O)([O-])[O-].O=c1[nH]cnc2[nH]ncc12.O=c1[nH]cnc2[nH]ncc12.[Zn+2] | -26.2% | 4.15 | -15.9% | 3.65 | -20.8% | -17.6 |
| COC1OC(COC(=O)NCCCCC(=O)C(F)(F)F)C(O)C(O)C1O (stereo not given) | 3.6% | 22.6 | -0.5% | 29.9 | 28.2% | 11.6 |
| COc1ccc(SSc2ccc(OC)cc2C(=O)O)c(C(=O)O)c1 | -4% | -19.1 | -21.1% | 1.4 | -36.1% | 1.8 |
| CC12OC3(C)C4CC1C1(C)OC4(C)C3C(O)C21 (stereo not given) | -0.8% | 4.8 | -3.7% | -16.6 | -6.5% | 10.3 |
| CCCCN(CCCC)CC(C(=O)Nc1ccc([N+](=O)[O-])cc1[N+](=O)[O-])/C(C)=N\NC(=O)c1ccncc1 (stereo not given) | 22.7% | -3.65 | 11.8% | -65.1 | 2.55% | 18.1 |
| S=c1[nH]nc(-c2ccccc2Cl)o1 | -47.9% | -17.7 | -47.8% | -21.2 | -4.75% | -66.2 |
| COc1cc(CNc2ccccc2)ccc1O | -15.2% | 6.1 | -16.9% | -8.1 | 10.9% | -8.4 |
| CC(=O)COC(=O)c1ccccc1 | 32.1% | 3.5 | 28.7% | 0 | 10.2% | 26.2 |
| CC(C)COC(=O)c1ccccc1 | 35% | 7.95 | 20.1% | -18.4 | -9.6% | 3.6 |
| O=C(O)CCSCCC(=O)O | -22.8% | -2.5 | -29.4% | -48.4 | -13.6% | 22.4 |
| CCOC(OCC)N1C(=O)C2(C(OCC)OCC)CC3C(OC(=O)N3N)c3cccc1c32 (stereo not given) | -16.4% | 4.15 | -7.45% | -8.95 | -4.75% | -4.4 |
| c1cncc(C2N3CCCCC3[C@@H]3c4[nH]c5ccccc5c4CCN23)c1 (stereo not given in full) | -26.6% | -40.5 | -22.8% | -8.25 | -15.1% | -26.9 |
| CC1C(c2ccccc2)OCCN1CN1C(=O)c2ccccc2C1=O (stereo not given) | 10.8% | 17.4 | 12.4% | 21.8 | 17.1% | -3.6 |

| Structure (SMILES) | growth inhibition [1] | growth inhibition [2] [%] | growth inhibition [3] | growth inhibition [4] [%] | growth inhibition [5] | growth inhibition [6] [%] |
| --- | --- | --- | --- | --- | --- | --- |
| CC(=O)NC(CCCCNC(=O)N(CCCl)N=O)C(=O)NCc1ccccc1 (stereo not given) | 1.2% | -1.15 | 0.7% | 14.7 | -2.35% | -1.85 |
| O=S1(=O)OCCOS(=O)(=O)C1(Br)Cc1ccccc1 | -67.7% | -40.6 | -37.5% | -40.4 | -63.8% | -24.2 |
| Cn1nnnc1NCc1ccccc1 | -2.55% | 5.35 | -5.85% | -24.6 | -2% | 5.15 |
| CC1(C)OC(=O)C(Cc2ccccc2)(Cc2ccccc2)C(=O)O1 | 2.2% | -19.9 | -11.8% | 30.1 | -17.1% | -13.9 |
| COc1ccccc1C(=O)Oc1ccc(OC(=O)c2ccccc2OC)c(C(C)=O)c1 | 16.6% | -1.85 | 0% | 3.25 | 20.2% | 35.4 |
| c1ccc(CSCc2cnc[nH]2)cc1 | -1.3% | 0.6 | -1.95% | 14.8 | 5.7% | -6.95 |
| Cc1c(C(=O)CC(=O)C(=O)Nc2ccc(Cl)c(Cl)c2)[n+](=O)c2ccccc2n1[O-] | 12.6% | 16.9 | -16.1% | 34.5 | 19.4% | 20.2 |
| Cc1ccc(-c2ccc(C)cc2C(=O)O)c(C(=O)O)c1 | -21.8% | 1 | 4% | -28.1 | -2.5% | -15.3 |
| C=C(c1c(C)cccc1OC(C)=O)c1c(C)cccc1OC(C)=O | -8.8% | -10.6 | -0.6% | -9.1 | 17.3% | -6.55 |
| CCC(=O)OC(CCC1CCCO1)CCC1CCCO1 (stereo not given) | 11.5% | 12.2 | 3.75% | 12.4 | 22.9% | -3.55 |
| O=c1[nH]c(=O)n(C2CC(O)C(CO)O2)cc1OCCCc1ccccc1 (stereo not given) | -27.8% | 0.75 | 12.2% | 13.8 | -0.5% | -3.2 |
| Cn1cnc2ncnc(Cl)c21 | 1.85% | -3.45 | 9.8% | -19.1 | -52.1% | -26.9 |
| COc1cc(O)c(C/C=C/c2ccccc2)cc1O | 49.6% | 21.4 | 27.6% | -12.3 | 29.1% | 64.9 |
| Cc1ccc(S(=O)(=O)N/N=C/c2ccoc2)cc1 | -32.1% | -8.6 | -17.1% | -3.9 | 4.45% | -14.4 |
| COc1cc(C(=O)NO)ccc1O | -0.15% | -12.6 | -15.1% | -1.95 | -6% | -1.4 |
| CC(=O)OC[C@@]12C[C@H]3C(=O)C(C)(C)C[C@H]3[C@]1(C)[C@@H](OC(C)=O)[C@]1(O)[C@H]([C@@H](OC(=O)c3ccccc3)[C@@H](C)[C@H]1OC(C)=O)[C@H]2OC(C)=O | -13.6% | -26.9 | 3.25% | -3.25 | 10.8% | -3.15 |
| O=C(O)C1(C(=O)O)CCCCC1.[NH2-].[NH2-].[Pt+2] | 2.65% | 17.5 | 1.6% | 22.2 | 7.6% | 15.8 |
| CN(C)C1=CC(=S)NC(c2ccccc2)C1 (stereo not given) | -2.35% | -16.1 | -3.7% | -11.8 | -15% | -0.55 |
| O=C(Cc1nc2ccccc2o1)C(=O)Nc1cccc(Cl)c1 | -4.25% | 0.9 | -1.95% | -42.2 | 3.65% | 19.1 |
| CC(C)C(=O)Nc1nc2nc[nH]c2c(=O)[nH]1 | 11.6% | -23.6 | 24.9% | 12.8 | -7.95% | -22.9 |
